Source: PubChem BioAssay (Tox21)
Unmarked numbers belong to inactive results. Inconclusive results are not listed. Entries that show only a call come without a potency. The source made the active and inactive calls. Unless noted, calls come from the whole dose curve; as a rule, active = well fitted curve in the direction sought with a large enough effect in the repeat runs; inconclusive = weak or mixed curves; inactive = no such curve, though single readings can be large; an effect the other way counts as inactive or inconclusive.

Tests used:
[1] = qHTS assay to identify small molecule antagonists of the estrogen related receptor (ERR) signaling pathway from Tox21 library - cell viability counter screen (AID 1224834); note: nearly all actives have a fitted effect of over 30% in size; note: potency is the fitted concentration of half-maximal effect
Outline: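 CellTiter-Fluor fluorescence, read after 30 min at 37 C, measures viability of ERR cells. Cells plated at 2,000/well and incubated 6 h before pin-tool compound addition, then exposed 17.5 hours at 37 C.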

[2] = qHTS assay to identify small molecule agonists of the constitutive androstane receptor (CAR) signaling pathway - cell viability counter screen (AID 1224836); note: series mostly up to about 92 µM; nearly all actives have a fitted effect of over 45% in size
Outline: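 HepG2 cells stably carrying hCAR and a CYP2B6-2.2kb reporter; 15-concentration compounds plus PK11195 (final 0.75 uM), 23 hr at 37 C/5% CO2. Viability read by CellTiter-Fluor fluorescence.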

[3] = qHTS assay to identify small molecule antagonists of the constitutive androstane receptor (CAR) signaling pathway - cell viability counter screen (AID 1224837); note: series mostly up to about 92 µM; nearly all actives have a fitted effect of over 45% in size
Outline: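 Cytotoxicity counter-screen: CellTiter-Fluor fluorescence after 23 h compound exposure (15-point qHTS) in double-stable HepG2-CYP2B6-hCAR cells, with 50 nM CITCO added.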

[4] = biological target: Nuclear receptor subfamily 1 group I member 3 (Homo sapiens) (UniProt Q14994); test: qHTS assay to identify small molecule antagonists of the constitutive androstane receptor (CAR) signaling pathway (AID 1224838);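 note: HepG2 cells stably expressing hCAR with CYP2B6 luciferase reporter stimulated by CITCO; nearly all actives have a fitted effect of over 40% in size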
Sequence of Nuclear receptor subfamily 1 group I member 3 (Homo sapiens) (Q14994 whole entry, looked up): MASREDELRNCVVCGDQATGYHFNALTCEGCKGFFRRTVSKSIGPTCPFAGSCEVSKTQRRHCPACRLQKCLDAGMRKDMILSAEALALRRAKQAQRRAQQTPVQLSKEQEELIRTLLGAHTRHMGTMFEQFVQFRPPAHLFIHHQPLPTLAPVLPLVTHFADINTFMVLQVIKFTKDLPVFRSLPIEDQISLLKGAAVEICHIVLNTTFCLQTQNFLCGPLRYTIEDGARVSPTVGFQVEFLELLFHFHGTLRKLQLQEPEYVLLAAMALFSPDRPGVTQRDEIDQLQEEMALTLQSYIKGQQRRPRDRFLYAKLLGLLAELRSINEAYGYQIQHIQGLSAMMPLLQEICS
Outline: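 Antagonism measured as luciferase signal (ONE-Glo, 30 min, room temperature) in CAR-stimulated cells: HepG2-CYP2B6-hCAR double-stable line exposed 24 hr at 37 C to compound in a 15-point series plus 50 nM CITCO.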

[5] = biological target: Nuclear receptor subfamily 1 group I member 3 (Homo sapiens) (UniProt Q14994); test: qHTS assay to identify small molecule agonists of the constitutive androstane receptor (CAR) signaling pathway (AID 1224839); note: nearly all actives have a fitted effect of over 15% in size; note: potency is the fitted concentration of half-maximal effect;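 for activation: HepG2 cells stably carrying human CAR and a CYP2B6 luciferase reporter; series mostly up to about 92 µM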
Outline: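 HepG2 cells stably co-transfected with hCAR and a CYP2B6-2.2kb luciferase reporter; compounds at 15 concentrations with 0.75 uM PK11195 present. After 24 hr at 37 C, luciferase read by ONE-Glo luminescence.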

[6] = qHTS assay to identify small molecule antagonists of the estrogen related receptor signaling pathway with the pleiotropic PPARgamma coactivator (PGC) from Tox21 10K library - cell viability counter screen (AID 1224840; active = well fitted cell-killing curve with a large enough effect in the repeat runs, not every such curve was filed as active; note: nearly all actives have a fitted effect of over 40% in size)
Outline: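 Counter-screen for cytotoxicity: after 17.5 h compound exposure at 37 C, CellTiter-Fluor reagent added to PGC/ERR cells for 30 min and fluorescence read. Cells were seeded at 2,000 per well 6 h before dosing.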

[7] = biological target: Thyrotropin receptor (Homo sapiens) (UniProt P16473); test: qHTS assay to identify small molecule agonists of the thyroid stimulating hormone receptor (TSHR) signaling pathway (AID 1224843; calls by dose curve; note: nearly all actives have a fitted effect of over 45% in size)
Sequence of Thyrotropin receptor (Homo sapiens) (P16473 whole entry, looked up): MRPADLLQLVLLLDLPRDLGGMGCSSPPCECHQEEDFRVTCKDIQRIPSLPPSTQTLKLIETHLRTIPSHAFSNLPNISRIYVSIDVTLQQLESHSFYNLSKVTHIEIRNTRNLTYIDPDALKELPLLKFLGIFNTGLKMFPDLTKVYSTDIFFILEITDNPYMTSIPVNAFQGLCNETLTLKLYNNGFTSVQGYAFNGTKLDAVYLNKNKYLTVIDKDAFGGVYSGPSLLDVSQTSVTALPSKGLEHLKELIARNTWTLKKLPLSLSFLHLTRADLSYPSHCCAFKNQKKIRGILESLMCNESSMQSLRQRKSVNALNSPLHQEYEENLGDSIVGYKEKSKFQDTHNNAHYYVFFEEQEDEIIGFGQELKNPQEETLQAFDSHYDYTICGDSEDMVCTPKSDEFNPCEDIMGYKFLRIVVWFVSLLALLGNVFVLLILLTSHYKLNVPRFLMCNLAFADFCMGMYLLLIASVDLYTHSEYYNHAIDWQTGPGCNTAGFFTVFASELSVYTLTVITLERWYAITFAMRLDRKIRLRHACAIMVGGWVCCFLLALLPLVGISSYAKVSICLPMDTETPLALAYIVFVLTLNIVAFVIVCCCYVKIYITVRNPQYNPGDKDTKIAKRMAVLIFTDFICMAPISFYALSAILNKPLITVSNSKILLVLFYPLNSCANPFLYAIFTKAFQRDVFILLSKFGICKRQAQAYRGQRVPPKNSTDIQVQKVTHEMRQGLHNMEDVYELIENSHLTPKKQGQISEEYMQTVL
Outline: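 Agonist-mode screen: TSHR HEK293 cells received test chemicals for half an hour at room temperature, then HTRF cAMP detection reagents for one hour prior to fluorescence measurement. Each chemical ran as a 15-concentration series, triplicated.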

[8] = qHTS assay to identify small molecule agonists of the hypoxia (HIF-1) signaling pathway - cell viability counter screen (AID 1224844; calls by dose curve; note: nearly all actives have a fitted effect of over 50% in size)
Outline: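 Cytotoxicity measured by CellTiter-Glo ATP luminescence in the wells also read for beta-lactamase signal. Cells were HRE-bla ME-180 (2,000/well, 0.5% dialyzed FBS), exposed to compounds for 17 h at 37C.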

[9] = qHTS assay to identify small molecule agonists of H2AX (AID 1224845; active = well fitted activation curve with a large enough effect in the signal ratio in the repeat runs, not every such curve was filed as active; the % refers to the signal ratio)
Outline: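 Wild-type CHO-K1 cells, plated overnight, exposed 3hr at 37C to 15 concentrations (0.76% DMSO final). Lysed, then HTRF anti-pH2AX (S139) cryptate and anti-H2AX-d2 antibodies, 24 hr room temperature; 665/620 nm emission read.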

[10] = qHTS assay to identify small molecule agonists of H2AX - cell viability counter screen (AID 1224847; calls by dose curve; note: top concentration of the series differs between compounds; nearly all actives have a fitted effect of over 30% in size)
Outline: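 CHO-K1 cells plated overnight at 37C, then exposed 3 h at 37C to compounds at 15 concentrations (0.76% DMSO final). Viability by CellTiter-Glo luminescence after 30 min at room temperature.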

[11] = qHTS RealTime-Glo MT Cell Viability Assay in HepG2 cells - 24 hour (AID 1224867); note: nearly all actives have a fitted effect of over 50% in size
Outline: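 Compound treatment began 5 h after plating HepG2 cells (600/well) with NanoLuc luciferase and prosubstrate. Plates stayed at 37 C for 40 h; luminescence was captured at six time points, 0 h through 40 h.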

[12] = qHTS RealTime-Glo MT Cell Viability Assay in HEK293 cells - 32 hour (AID 1224868); note: top concentration of the series differs between compounds; nearly all actives have a fitted effect of over 50% in size
Outline: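 Quantitative high-throughput screen of the Tox21 10K library in HEK293: cells and RealTime-Glo reagents plated together, compound added at 5 h, luminescence monitored through 40 h at 37 C.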

[13] = A CellTox Green Cytotoxicity Assay to monitor cytotoxicity in HEK293 cells - 0 hour (AID 1224869); note: nearly all actives have a fitted effect of over 50% in size
Outline: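 Fluorescence from a DNA-binding dye excluded by viable cells was measured repeatedly in the same HEK293 wells (600 cells/well) during continuous compound exposure at 37 C. Each assay gives one read point: 0, 8, 16, 24, 32 or 40 h.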

[14] = qHTS RealTime-Glo MT Cell Viability Assay in HepG2 cells - 40 hour (AID 1224870); note: nearly all actives have a fitted effect of over 50% in size
Outline: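 HepG2 cells (600/well) mixed with RealTime-Glo MT reagent, settled 5 h at 37 C/5% CO2 before compound addition. Nonlytic NanoLuc luminescence from viable-cell prosubstrate reduction read repeatedly during 40 h treatment at 37 C.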

[15] = qHTS assay to identify small molecule antagonists of the estrogen related receptor signaling pathway with the pleiotropic PPARgamma coactivator (PGC) from Tox21 10K library (AID 1224841; call rule not given here)
Outline: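 Luminescence (One-Glo, 30 min at room temperature) after 18 h compound treatment at 37 C of PGC/ERR reporter cells plated at 2,000 cells/well and settled 6 h beforehand.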

[16] = qHTS assay to identify small molecule agonists of the estrogen related receptor signaling pathway with the pleiotropic PPARgamma coactivator (PGC) from Tox21 10K library (AID 1224842); note: nearly all actives have a fitted effect of over 15% in size
Outline: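 PGC/ERR reporter cell line, 2,000 cells per well, incubated 6 h at 37 C before 23 nL compound in DMSO was added. After 18 h at 37 C, One-Glo luminescence read following 30 min at room temperature.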

[17] = qHTS assay to identify small molecule antagonists of the estrogen related receptor (ERR) signaling pathway from Tox21 library (AID 1224848); note: nearly all actives have a fitted effect of over 50% in size
Outline: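 Quantitative high-throughput format: ERR reporter cells (2,000/well) pre-incubated 6 h, treated 18 h at 37 C with compounds in DMSO alongside positive and negative controls, then read by ONE-Glo luminescence.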

[18] = qHTS assay to identify small molecule agonists of the estrogen related receptor (ERR) signaling pathway from Tox21 library (AID 1224849; calls by dose curve; note: nearly all actives have a fitted effect of over 15% in size)
Outline: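 Luminescent agonist read-out (One-Glo, 30-minute room-temperature incubation) following 18-hour compound treatment at 37 C of the ERR cell line, which had been plated 6 hours before dosing.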

[19] = qHTS assay to identify small molecule agonists of the hypoxia (HIF-1) signaling pathway (AID 1224846; active = well fitted activation curve with a large enough effect in the signal ratio in the repeat runs, not every such curve was filed as active; the % refers to the signal ratio)
Outline: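 Compounds added to ME-180 cells carrying hypoxia-response-element beta-lactamase reporter (0.5% dialyzed FBS, 5 h preplating), 17 h at 37C; agonist activity detected by CCF4-AM B/G FRET read-out.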

[20] = biological target: Luciferin 4-monooxygenase (Photinus pyralis) (UniProt P08659); test: qHTS assay to identify small molecule inhibitors of firefly luciferase (AID 1224835); note: series mostly up to about 120 µM; nearly all actives have a fitted effect of over 25% in size
Sequence of Luciferin 4-monooxygenase (Photinus pyralis) (P08659 whole entry, looked up): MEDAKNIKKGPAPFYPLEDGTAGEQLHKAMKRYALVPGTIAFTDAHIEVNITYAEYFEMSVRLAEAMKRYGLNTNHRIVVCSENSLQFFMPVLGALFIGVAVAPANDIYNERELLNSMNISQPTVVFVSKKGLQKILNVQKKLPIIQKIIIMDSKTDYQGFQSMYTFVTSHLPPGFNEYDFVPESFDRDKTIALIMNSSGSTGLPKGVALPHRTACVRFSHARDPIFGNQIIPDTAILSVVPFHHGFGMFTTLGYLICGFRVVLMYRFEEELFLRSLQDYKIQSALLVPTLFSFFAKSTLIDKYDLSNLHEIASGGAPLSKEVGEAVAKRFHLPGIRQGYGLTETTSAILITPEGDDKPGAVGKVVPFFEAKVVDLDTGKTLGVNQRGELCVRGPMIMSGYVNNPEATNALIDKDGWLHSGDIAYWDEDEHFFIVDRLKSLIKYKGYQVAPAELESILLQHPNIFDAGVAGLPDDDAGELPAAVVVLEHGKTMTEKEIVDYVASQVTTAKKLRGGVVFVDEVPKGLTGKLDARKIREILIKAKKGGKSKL
Outline: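 Biochemical qHTS: compounds run as interplate titrations against purified firefly enzyme, with D-luciferin and ATP each at its KM concentration. Light output recorded by CCD imaging.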

Structure (SMILES)	Potency [1]	outcome [2]	outcome [3]	Potency [4]	Potency [5]	outcome [6]	Potency [7]	Potency [8]	Potency [9]	outcome [10]	outcome [11]	Potency [12]	outcome [13]	Potency [14]	Potency [15]	Potency [16]	Potency [17]	outcome [18]	outcome [19]	Potency [20]
C[C@H]1[C@H](NC(=O)/C(=N/OC(C)(C)C(=O)O)c2csc(N)n2)C(=O)N1S(=O)(=O)O (stereo in doubt)	inactive	inactive	inactive	inactive	inactive	inactive	inactive	inactive	inactive	inactive	inactive	inactive	inactive	inactive	–	–	–	–	–	–
CO[C@@]1(NC(=O)C(C(=O)O)c2ccc(O)cc2)C(=O)N2C(C(=O)O)=C(CSc3nnnn3C)CO[C@@H]21 (stereo partly drawn)	inactive	inactive	inactive	inactive	inactive	inactive	inactive	inactive	inactive	inactive	–	inactive	inactive	inactive	inactive	inactive	inactive	inactive	–	–
C1CCC2(CCCCO2)OC1	inactive	inactive	inactive	inactive	inactive	inactive	inactive	inactive	inactive	inactive	inactive	inactive	inactive	inactive	–	–	–	–	inactive	–
Cc1ccc(C(=O)c2ccc(CC(=O)O)n2C)cc1	inactive	inactive	inactive	inactive	inactive	inactive	inactive	inactive	inactive	inactive	inactive	inactive	inactive	inactive	inactive	inactive	inactive	inactive	–	–
CCN(CC#N)c1cccc(C)c1	inactive	inactive	inactive	inactive	inactive	inactive	–	inactive	inactive	inactive	–	inactive	inactive	inactive	–	–	–	–	inactive	–
Cc1ncc([C@@H](CCCCCCc2ccc3c(n2)NCCC3)CC(=O)O)cn1	0.109 µM (active)	inactive	–	–	–	–	–	inactive	–	inactive	inactive	inactive	inactive	inactive	–	–	–	–	–	inactive
c1coc(CNc2ncnc3nc[nH]c23)c1	inactive	–	–	–	–	inactive	inactive	inactive	inactive	inactive	inactive	inactive	inactive	inactive	–	–	–	–	inactive	inactive
CN1CC(=O)N/C1=N/C(=O)Nc1cccc(Cl)c1	inactive	inactive	inactive	inactive	33.5 µM (active)	inactive	inactive	inactive	inactive	inactive	inactive	inactive	inactive	inactive	–	–	–	–	inactive	–
NC(=O)N[C@@H](CCC(=O)O)C(=O)O	inactive	inactive	inactive	inactive	inactive	inactive	inactive	inactive	inactive	inactive	inactive	inactive	inactive	inactive	–	–	–	–	inactive	–
